Measured potencies and affinities stand elsewhere. Calls of active or inactive are those of the source.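 How the source made its calls: active means cell killing, meaning signal decrease, with fitted half-maximal dose at or below ten times the top valid tested dose; inconclusive means poor fit, or flat curve with 30 to 70% signal loss; inactive means the rest.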
assay: ATP-based viability loss in HeLa cells – cell-based, CellTiter-Glo luminescence, cherry-pick samples, cytotoxicity control for MITF activator project, dose response (AID 540259); settings: 24 h; series mostly up to 35 µM; activity change, negative = cytotoxicity: at the top concentration;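 further: 0% = DMSO neutral control and -100% = mitoxantrone positive control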

Row | Structure (SMILES) | activity change, negative = cytotoxicity
1 | CCS(=O)(=O)N1Cc2ccccc2CC1C(=O)NCc1cccc(OC)c1 (stereo unspecified) | 3.08% (inactive)
2 | C=CCc1c(C)nc(-c2ccccc2)nc1N/N=C/c1ccncc1 | -11.8% (inactive)
3 | CCS(=O)(=O)Nc1ccc(C(=O)NCCSc2ccccc2)cc1 | -0.036% (inactive)
4 | c1ccc(COc2ccc(-c3csnn3)cc2)cc1 | 2.43% (inactive)
5 | Cn1cc(Br)c(C(=O)N/N=C/c2cc3c(cc2Cl)OCO3)n1 | 28.1% (inactive)
6 | Oc1cccc(-c2nc3ccc4ccccc4c3c3c2CCC3)c1 | 10.9% [at 11 µM] (inactive)
7 | CC(C)(C)C(=O)OCc1nc(-c2ccc(F)cc2)cs1 | 10% (inactive)
8 | O=C(Nc1ccc2c(c1)OCO2)c1cc(-c2ccccc2Cl)on1 | -2.3% (inactive)
9 | Cc1nc(-c2ccc(NC(=O)c3ccccc3Br)cc2)cs1 | 10.2% (inactive)
10 | COc1cccc(C2Nc3ccccc3C(=O)N2c2ccc(F)cc2)c1O (stereo unspecified) | -0.088% (inactive)
11 | O=C(Cc1cccs1)NCc1ccc(Cl)cc1Cl | 19.9% (inactive)
12 | O=C1OC(c2ccccc2)=C/C1=C/N1CCCCC1 | 7.7% (inactive)
13 | O=C(N/N=C/c1ccsc1)c1ccc2c(c1)OCO2 | -0.009% (inactive)
14 | c1ccc(-c2noc(CCC3CCCC3)n2)cc1 | -0.086% (inactive)
15 | CC(=O)c1cnc2nc(SCc3ccccc3)nn2c1C | 17.8% (inactive)
16 | Cc1ccc(-c2csc(NC(=O)c3ccc(Br)cc3)c2C(=O)O)cc1 | 6.5% (inactive)
17 | c1ccc(-c2nc3ccccc3[nH]2)cc1 | -1.01% (inactive)
18 | COc1ccc(-c2nnc(SCc3ccccc3)n2N)cc1 | 14.3% (inactive)
19 | O=C(CC(Nc1ccccc1)C(=O)O)c1ccccc1 (stereo unspecified) | 11.1% (inactive)
20 | CN1CCN(/N=C/c2ccc(Br)cc2)CC1 | 1.36% (inactive)
21 | C=CCn1cnc2c(nnn2-c2ccc(C)c(C)c2)c1=O | -8.47% (inactive)

Reference: PubChem BioAssay AID540259 (Broad Institute, 2011)
